# From PubChem BioAssay
# Results filed as inconclusive are left out. Activity calls are given as the source filed them.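 Rule for the calls, unless noted: active = normalized viability below 100% at a tested concentration; inactive = the rest.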
# Experiments:
# [1] = viability loss in pontine glioma line – cell-based, SU-DIPG-XVII, MIPE5.0, CellTiter-Glo, qHTS, dose response (AID 1347060; cut-off not given, nearly all actives have AC50 up to about 26 µM;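 for AC50: cells exposed to compound for 48 hours before viability readout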); conditions: CellTiter-Glo ATP luminescence
# [2] = viability loss in pontine glioma line – cell-based, SU-DIPG-XIII, MIPE5.0, CellTiter-Glo, qHTS, dose response (AID 1347064; cut-off not given, nearly all actives have AC50 up to about 23 µM;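 for AC50: cells exposed to compound for 48 hours before the viability read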); conditions: CellTiter-Glo ATP luminescence
# [3] = viability loss in pontine glioma line – cell-based, SU-DIPG-XXV, MIPE5.0, CellTiter-Glo, qHTS, dose response (AID 1347065; cut-off not given, nearly all actives have AC50 up to about 26 µM;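 note: cells exposed to compound for 48 hours before ATP readout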); conditions: CellTiter-Glo ATP luminescence
# [4] = JHH-DIPG-1 glioma cell viability, MIPE5.0 library, CellTiter-Glo luminescence, qHTS (AID 1347067; cut-off not given, nearly all actives have AC50 up to about 26 µM;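 note: cells exposed to compound for 48 hours before readout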); conditions: JHH-DIPG-1 glioma viability, CellTiter-Glo ATP luminescence
# [5] = growth inhibition of DIPG cells – cell-based, MIPE5.0 library, qHTS (AID 1347068; cut-off not given, nearly all actives have IC50 up to about 30 µM;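 for IC50: cells exposed to compound for 48 hours before viability readout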); conditions: SU-DIPG-XXV viability
# [6] = growth inhibition, single agent or in combination, cell-based, chromothripsis tumors, cisplatin or BGB combos (AID 1671449; in the data active = inhibition above about 80%;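 note: cells exposed for 96 hours; 0% = vehicle DMSO and 100% = killing by high DMSO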); conditions: LFS_MB_P medulloblastoma cells
# [7] = growth inhibition, single agent and combos, cell-based, chromothripsis tumors, cisplatin or BGB combos (AID 1671450; in the data active = inhibition above about 80%;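 note: cells exposed to compound for four days; 0% = vehicle DMSO and 100% = cell killing by high DMSO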); conditions: HDN33 neuroblastoma cells, stronger effect = higher value
# [8] = growth inhibition, single agents and combos, ICB984, cell-based, cisplatin or BGB combos, synergistic combos for chromothripsis tumors (AID 1671451; call rule not given here;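 note: cells exposed for 96 hours before readout; 0% = vehicle DMSO and 100% = killing by high DMSO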); conditions: ICB984 medulloblastoma cells, drug combinations, stronger effect = higher value
# [9] = growth inhibition, single agents and combos, LFS_MB_1R, cell-based, cisplatin or BGB combos, synergistic combos for chromothripsis tumors (AID 1671452; in the data active = inhibition above about 80%;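 note: cells exposed for 96 hours before readout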); conditions: LFS_MB_1R medulloblastoma cells, stronger effect = higher value
# [10] = growth inhibition, single agents and combos, HTB85, cell-based, BGB or cisplatin IC20 combos, synergistic combos for chromothripsis tumors (AID 1671453; in the data active = inhibition above about 80%;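 note: cells exposed for 96 hours before readout; 0% = vehicle DMSO and 100% = high DMSO killing control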); conditions: HTB85 osteosarcoma cells, drug combinations, stronger effect = higher value
# [11] = growth inhibition, single agents and combos, CRL2098, cell-based, BGB or cisplatin IC20 combos, synergistic combos for chromothripsis tumors (AID 1671454; in the data active = inhibition above about 80%;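 note: cells exposed for 96 h before readout; 0% = vehicle DMSO and 100% = killing by high DMSO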); conditions: CRL2098 osteosarcoma cells, drug combinations, stronger effect = higher value
# [12] = growth inhibition, single agents and combos, HD-MB03, cell-based, BGB or cisplatin IC20 combos, synergistic combos for chromothripsis tumors (AID 1671455; in the data active = inhibition above about 83%;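 note: 0% = vehicle DMSO and 100% = high DMSO as cytotoxic control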); conditions: HD-MB03 medulloblastoma cells, stronger effect = higher value
# [13] = growth inhibition, single agents and combos, UWB1.289, cell-based, BGB or cisplatin combos, synergistic combos for chromothripsis tumors (AID 1671456; in the data active = inhibition above about 80%;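 note: cells exposed to compound for four days; 0% = vehicle DMSO and 100% = killing by high DMSO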); conditions: UWB1.289 ovarian carcinoma cells, stronger effect = higher value
# [14] = growth inhibition, MDA-MB-436, cell-based, BGB or cisplatin combos, synergistic combos for chromothripsis tumors (AID 1671458; call rule not given here;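 note: cells exposed for 96 hours; 0% = vehicle DMSO and 100% = killing by high DMSO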); conditions: MDA-MB-436 breast carcinoma growth inhibition, drug combinations, stronger effect = higher value
# [15] = BT084 cell growth, single and combined drugs, ICGC_MB145, cisplatin and BGB IC40 combos (AID 1671461; in the data active = inhibition above about 80%;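 note: cells exposed to drugs for 96 hours; 0% = vehicle DMSO and 100% = high DMSO full killing control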); conditions: BT084 medulloblastoma cells, drug combinations, stronger effect = higher value
# [16] = RCMB18 cell growth, single agent and combined, cisplatin and BGB IC40 combos (AID 1671462; in the data active = inhibition above about 80%;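 note: cells exposed to compound for four days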); conditions: RCMB18 medulloblastoma cells, stronger effect = higher value
# [17] = CRL1545 cell growth, single agent and combined, cisplatin and BGB IC20 combos (AID 1671464; in the data active = inhibition above about 80%;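 note: cells exposed to compound for 96 hours before readout; 0% = vehicle DMSO and 100% = high DMSO killing control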); conditions: CRL1545 osteosarcoma cells, stronger effect = higher value
# [18] = viability loss with induced miR-34 in A549 – imaging, A549 dox-inducible miR-34, nuclei and caspase counts, primary screen (AID 1347080;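 active = compounds whose cell count with miR-34 switched on is under 0.7 times the count with it off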); conditions: A549 miR-34 inducible, Hoechst nuclei count, 48 h
# [19] = MELAS cybrid and Rieske KO viability enhancers – cell-based, MELAS cybrids, Rieske KO mouse fibroblasts, CellTiter-Glo, primary screen (AID 1508586;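 active = mean z-score across replicates of 1.96 or higher in either the MELAS or the Rieske mutant cell line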;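 note: z relative to plate mean and SD of compound and empty wells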); conditions: low glucose
# [20] = drug combination growth inhibition, ovarian cancer – cell-based, oncology-focused library, rucaparib conditional, profiling panel (AID 1508598); conditions: patient-derived ovarian cancer cells, CellTiter-Glo viability, 144 h, stronger effect = lower value
# [21] = measured here: combination with BGB IC40, at 0.05 µM
# [22] = measured here: with BGB IC20 combination, at 0.5 µM
# [23] = measured here: with cisplatin IC20 combination, at 0.5 µM
# [24] = measured here: combination with cisplatin, at 0.5 µM
structure (smiles),measurement,setting,value
CN(C)C/C=C/C(=O)Nc1ccc(C(=O)Nc2cccc(Nc3ncc(Cl)c(-c4c[nH]c5ccccc45)n3)c2)cc1,AC50,[1],263 nM (active)
same,AC50,[2],209 nM (active)
same,AC50,[3],209 nM (active)
same,AC50,[4],263 nM (active)
same,IC50,[5],295 nM (active)
same,inhibition,"[6]; at 0.5 µM, stronger effect = higher value",-12.9% (inactive)
same,inhibition,"[6]; measured here: combination with BGB IC20, at 0.005 µM",-29.1%
same,inhibition,"[6]; measured here: combination with BGB IC40, at 0.005 µM",-64.8%
same,inhibition,[6]; [21],7.86%
same,inhibition,"[6]; measured here: combination with cisplatin, at 0.5 µM, stronger effect = higher value",-42.5%
same,inhibition,"[6]; measured here: combination with cisplatin, at 5 µM, stronger effect = higher value",89.6%
same,inhibition,"[7]; BGB combo, at 5 µM",97.3%
same,inhibition,[7]; at 0.5 µM,42.9% (inactive)
same,inhibition,"[7]; cisplatin combo, at 5 µM",98.3%
same,inhibition,[7]; [22],43.5%
same,inhibition,[7]; [23],38.3%
same,inhibition,"[7]; single agent, at 5 µM",98.9%
same,inhibition,"[8]; BGB IC20 combo, at 0.005 µM",97.6%
same,inhibition,"[8]; BGB IC40 combo, at 0.005 µM",98.3%
same,inhibition,"[8]; BGB IC40 combo, at 0.05 µM",102%
same,inhibition,[8]; at 0.5 µM,-27.1% (inactive)
same,inhibition,"[8]; cisplatin combo, at 0.05 µM",102%
same,inhibition,"[8]; cisplatin combo, at 0.5 µM",-38.3%
same,inhibition,"[8]; cisplatin combo, at 5 µM",33.8%
same,inhibition,"[8]; measured here: 5 uM single agent, at 5 µM",11.6%
same,inhibition,[9]; at 0.5 µM,103% (active)
same,inhibition,[9]; [21],23.8%
same,inhibition,[9]; [24],101%
same,inhibition,"[9]; measured here: combination with cisplatin, at 5 µM",97.5%
same,inhibition,[10]; at 0.5 µM,91.8% (active)
same,inhibition,"[10]; measured here: with BGB IC20, at 0.5 µM",89.2%
same,inhibition,"[10]; measured here: with BGB IC20, at 5 µM",99.9%
same,inhibition,"[10]; measured here: with cisplatin IC20, at 0.5 µM",92.7%
same,inhibition,"[10]; measured here: with cisplatin IC20, at 5 µM",99.8%
same,inhibition,"[10]; single agent, at 5 µM",100%
same,inhibition,[11]; at 0.5 µM,41.6% (inactive)
same,inhibition,"[11]; measured here: combination with BGB at IC20, at 0.5 µM",72.6%
same,inhibition,"[11]; measured here: combination with cisplatin at IC20, at 0.5 µM",29.6%
same,inhibition,[12]; at 0.5 µM,64.6% (inactive)
same,inhibition,"[12]; measured here: combo with BGB at IC20, at 0.5 µM",57.2%
same,inhibition,"[12]; measured here: combo with cisplatin at IC20, at 0.5 µM",71.3%
same,inhibition,[13]; at 0.5 µM,74.6% (inactive)
same,inhibition,"[13]; measured here: inhibition with BGB combination, at 0.05 µM",9.81%
same,inhibition,"[13]; measured here: inhibition with cisplatin combination, at 0.05 µM",0.164%
same,inhibition,[14]; at 0.5 µM,57.8% (inactive)
same,inhibition,"[14]; measured here: BGB combination, at 0.5 µM",51.4%
same,inhibition,"[14]; measured here: BGB combination, at 5 µM",40.9%
same,inhibition,"[14]; measured here: cisplatin combination, at 0.5 µM",50.4%
same,inhibition,"[14]; measured here: cisplatin combination, at 5 µM",69.8%
same,inhibition,[15]; at 0.5 µM,32.3% (inactive)
same,inhibition,"[15]; cisplatin combination, at 0.5 µM",10%
same,inhibition,"[15]; cisplatin combination, at 5 µM",35.4%
same,inhibition,"[15]; measured here: BGB IC40 combination 0.05 uM, at 0.05 µM",15.5%
same,inhibition,"[15]; single agent, at 5 µM",89%
same,inhibition,[16]; at 0.5 µM,66.8% (inactive)
same,inhibition,"[16]; cisplatin combo, at 5 µM",71.7%
same,inhibition,"[16]; measured here: BGB IC40 combination, at 0.05 µM",52.8%
same,inhibition,[16]; [24],69.4%
same,inhibition,"[16]; single agent, at 5 µM",89.7%
same,inhibition,[17]; at 0.5 µM,80.7% (active)
same,inhibition,[17]; [22],72.6%
same,inhibition,[17]; [23],84.4%
same,inhibition,"[17]; single agent, at 0.05 µM",-55.9%
same,inhibition,"[17]; single agent, at 5 µM",99.8%
CN(CCOc1ccc(C[C@H](Nc2ccccc2C(=O)c2ccccc2)C(=O)O)cc1)c1ccccn1,outcome,[1],inactive
same,outcome,[2],inactive
same,outcome,[3],inactive
same,outcome,[4],inactive
same,outcome,[5],inactive
COc1cc(Nc2nc3ccccc3nc2NS(=O)(=O)c2ccc(NC(=O)c3ccc(C)c(OC)c3)cc2)cc(OC)c1,outcome,[1],inactive
same,outcome,[2],inactive
same,outcome,[3],inactive
same,outcome,[4],inactive
same,outcome,[5],inactive
same,fold change,"[18]; stronger effect = lower value, cell number ratio, induced over uninduced",0.923 (inactive)
same,fold change,[18]; measured here: relative caspase fold change +Dox/-Dox,1.03
same,cell count,"[18]; measured here: total cells with miR-34 induction, stronger effect = lower value",7550
same,cell count,[18]; measured here: total cells without miR-34 induction,8180
same,z-score,"[19]; MELAS cybrid survival, CellTiter-Glo 48 h, stronger effect = higher value",-0.401 (inactive)
same,z-score,"[19]; Rieske KO mouse fibroblast survival, CellTiter-Glo 72 h",0.479
same,viability,"[20]; at 0.000305 µM, OCI-C5x cells, with rucaparib 10 µM, 100% = cells with rucaparib alone",98.9% (active)
same,viability,"[20]; at 0.000305 µM, OCI-C5x cells, without rucaparib",109% (inactive)
same,viability,"[20]; at 0.000305 µM, OCI-P5x cells, with rucaparib 20 µM, 100% = cells with rucaparib alone",91.1% (active)
same,viability,"[20]; at 0.000305 µM, OCI-P5x cells, without rucaparib",95.8% (active)
same,viability,"[20]; at 0.00122 µM, OCI-C5x cells, with rucaparib 10 µM, 100% = cells with rucaparib alone",114% (inactive)
same,viability,"[20]; at 0.00122 µM, OCI-C5x cells, without rucaparib",112% (inactive)
same,viability,"[20]; at 0.00122 µM, OCI-P5x cells, with rucaparib 20 µM, 100% = cells with rucaparib alone",104% (inactive)
same,viability,"[20]; at 0.00122 µM, OCI-P5x cells, without rucaparib",98.9% (active)
same,viability,"[20]; at 0.00488 µM, OCI-C5x cells, with rucaparib 10 µM, 100% = cells with rucaparib alone",110% (inactive)
same,viability,"[20]; at 0.00488 µM, OCI-C5x cells, without rucaparib",112% (inactive)
same,viability,"[20]; at 0.00488 µM, OCI-P5x cells, with rucaparib 20 µM, 100% = cells with rucaparib alone",103% (inactive)
same,viability,"[20]; at 0.00488 µM, OCI-P5x cells, without rucaparib",101% (inactive)
same,viability,"[20]; at 0.0195 µM, OCI-C5x cells, with rucaparib 10 µM, 100% = cells with rucaparib alone",106% (inactive)
same,viability,"[20]; at 0.0195 µM, OCI-C5x cells, without rucaparib",109% (inactive)
same,viability,"[20]; at 0.0195 µM, OCI-P5x cells, with rucaparib 20 µM, 100% = cells with rucaparib alone",101% (inactive)
same,viability,"[20]; at 0.0195 µM, OCI-P5x cells, without rucaparib",107% (inactive)
same,viability,"[20]; at 0.0781 µM, OCI-C5x cells, with rucaparib 10 µM, 100% = cells with rucaparib alone",118% (inactive)
same,viability,"[20]; at 0.0781 µM, OCI-C5x cells, without rucaparib",114% (inactive)
same,viability,"[20]; at 0.0781 µM, OCI-P5x cells, with rucaparib 20 µM, 100% = cells with rucaparib alone",109% (inactive)
